{"source": "paper PMC4336329", "about": "(PLoS ONE, 2015)", "note": "Out of some 310,000 compounds screened, about 14,000 (4.5%) showed an effect of 50% or more. Effects have a minus sign here. This excerpt belongs to a sample that is enriched for strong results.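 Also: peak tail current of the secondary pulse compared with the same well before compound.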"}
{"target": "human ether-à-go-go-related gene (hERG) potassium channel (human, UniProt Q12809)", "sequence (Q12809 whole entry, looked up)": "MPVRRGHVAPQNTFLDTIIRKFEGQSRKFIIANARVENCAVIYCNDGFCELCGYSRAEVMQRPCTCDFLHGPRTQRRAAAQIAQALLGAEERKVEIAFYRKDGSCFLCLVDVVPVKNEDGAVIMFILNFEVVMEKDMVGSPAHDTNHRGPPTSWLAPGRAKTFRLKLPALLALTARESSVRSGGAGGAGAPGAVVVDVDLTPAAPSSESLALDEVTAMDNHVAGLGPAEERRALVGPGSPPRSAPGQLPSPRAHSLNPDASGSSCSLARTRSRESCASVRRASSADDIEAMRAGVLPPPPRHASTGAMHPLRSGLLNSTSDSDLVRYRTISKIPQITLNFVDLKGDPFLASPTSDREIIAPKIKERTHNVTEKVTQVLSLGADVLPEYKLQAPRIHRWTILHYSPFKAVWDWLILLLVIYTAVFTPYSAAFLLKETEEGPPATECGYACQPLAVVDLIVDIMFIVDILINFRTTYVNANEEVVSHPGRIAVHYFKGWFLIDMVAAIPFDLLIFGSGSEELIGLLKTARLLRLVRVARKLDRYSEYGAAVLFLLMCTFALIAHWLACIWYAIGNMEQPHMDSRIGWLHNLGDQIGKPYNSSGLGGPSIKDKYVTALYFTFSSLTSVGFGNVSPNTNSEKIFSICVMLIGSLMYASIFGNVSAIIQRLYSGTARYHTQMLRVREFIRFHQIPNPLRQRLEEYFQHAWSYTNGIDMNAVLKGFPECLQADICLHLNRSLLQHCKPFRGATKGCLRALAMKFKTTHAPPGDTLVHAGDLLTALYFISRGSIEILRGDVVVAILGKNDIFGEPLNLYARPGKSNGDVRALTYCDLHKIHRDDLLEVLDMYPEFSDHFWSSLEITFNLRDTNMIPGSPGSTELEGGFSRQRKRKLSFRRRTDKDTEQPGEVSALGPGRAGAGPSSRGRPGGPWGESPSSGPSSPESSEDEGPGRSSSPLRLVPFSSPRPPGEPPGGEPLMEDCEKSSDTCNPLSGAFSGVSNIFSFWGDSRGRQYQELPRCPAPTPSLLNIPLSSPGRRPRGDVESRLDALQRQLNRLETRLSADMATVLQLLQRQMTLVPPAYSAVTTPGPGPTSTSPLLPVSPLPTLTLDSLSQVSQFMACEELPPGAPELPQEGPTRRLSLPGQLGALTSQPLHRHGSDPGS", "experiment": "primary screen, population patch clamp on CHO cells stably expressing hERG; higher = less effect of the substance", "units": {"hERG current change (%, negative = inhibition) at 10uM": "%"}}
{"smiles": "O=C(CSc1nc2ccccc2c(=O)n1CC1CCCO1)NCc1ccccc1", "note": "(stereo not drawn)", "hERG current change (%, negative = inhibition) at 10uM": -11}
{"smiles": "CN1CCN(c2ccc([N+](=O)[O-])c(NCc3ccco3)c2)CC1", "hERG current change (%, negative = inhibition) at 10uM": -51.9}
{"smiles": "Cc1nc2c(C)cccc2c2c1COC2", "hERG current change (%, negative = inhibition) at 10uM": 7.98}
{"smiles": "O=C(NCc1ccccn1)c1ccc(OC2CCN(Cc3ccccc3)CC2)cc1", "hERG current change (%, negative = inhibition) at 10uM": -10.2}
{"smiles": "C(#CCN1CCCC1)CC(c1ccccc1)c1ccccc1.Cl", "hERG current change (%, negative = inhibition) at 10uM": -50.5}
{"smiles": "CCN(CC)CCCCN1c2ccccc2Sc2ccccc21.Cl", "hERG current change (%, negative = inhibition) at 10uM": -61.7}
{"smiles": "Cc1ccc(OCC(O)CNCc2ccccc2)cc1C", "note": "(stereo not drawn)", "hERG current change (%, negative = inhibition) at 10uM": -33.5}
{"smiles": "CCn1nc(C(=O)NNC(=O)COc2ccccc2C)c2ccccc2c1=O", "hERG current change (%, negative = inhibition) at 10uM": -16}
{"smiles": "COc1ccc(C)cc1NC(=O)CCN1CCCC1", "hERG current change (%, negative = inhibition) at 10uM": 2.36}
{"smiles": "O=C(NC1CCCC1)C1CC(=O)N(CCc2ccccc2)C1", "note": "(stereo not drawn)", "hERG current change (%, negative = inhibition) at 10uM": 9.66}
{"smiles": "CC1CC(=S)Nc2ccccc2S1", "note": "(stereo not drawn)", "hERG current change (%, negative = inhibition) at 10uM": 11.1}
{"smiles": "CCCN(CCO)C1CCN(CCc2ccccc2)CC1", "hERG current change (%, negative = inhibition) at 10uM": 7.14}
{"smiles": "COc1ccc(CNC(=O)C2CCN(C(=O)[C@@H]3Cc4ccccc4CN3)CC2)cc1", "hERG current change (%, negative = inhibition) at 10uM": -24.8}
{"smiles": "Cc1ccc(C(=O)OCC(=O)N(C)c2ccccc2)cc1C", "hERG current change (%, negative = inhibition) at 10uM": -9.59}
{"smiles": "CCN(CCCNC(=O)C1CCN(C(=O)c2cc3sccc3n2C)CC1)Cc1ccccc1", "hERG current change (%, negative = inhibition) at 10uM": -38.4}
{"smiles": "Nc1nc(N2CCCCC2)nc(N2CCCCC2)n1", "hERG current change (%, negative = inhibition) at 10uM": -78.2}
{"smiles": "Cn1c2ccccc2c(=O)c2c(=O)n(C3CCCCC3)c(-c3cccs3)nc21", "hERG current change (%, negative = inhibition) at 10uM": -66.1}
{"smiles": "CCCC(=O)Nc1ccc(Oc2ccc(NC(=O)CCC)cc2)cc1", "hERG current change (%, negative = inhibition) at 10uM": 2.76}
{"smiles": "Cc1ccc(C(=O)NCc2ccccc2CN2CCCC2)cc1S(=O)(=O)N1CCOCC1", "hERG current change (%, negative = inhibition) at 10uM": -61.4}
{"smiles": "Cc1ccnn1CC(=O)N/N=C/c1ccc([N+](=O)[O-])s1", "hERG current change (%, negative = inhibition) at 10uM": -3.9}
{"smiles": "Cc1cccc(-n2c(SCC(N)=O)nnc2-c2ccccn2)c1C", "hERG current change (%, negative = inhibition) at 10uM": 1.28}
{"smiles": "O=C1CNC(=S)N1C(CO)c1ccccc1", "note": "(stereo not drawn)", "hERG current change (%, negative = inhibition) at 10uM": 22.2}
{"smiles": "O=C(c1ccc(CN2CCOCC2)cc1)N1CCN(Cc2ccccc2)CC1", "hERG current change (%, negative = inhibition) at 10uM": 15.4}
{"smiles": "CC(C)Cn1c(SCC(=O)N(C)C2CCS(=O)(=O)C2)nc2cc(Cl)ccc2c1=O", "note": "(stereo not drawn)", "hERG current change (%, negative = inhibition) at 10uM": -31.5}
{"smiles": "CC(C)CC(=O)N1CCN(S(=O)(=O)c2ccccc2)CC1", "hERG current change (%, negative = inhibition) at 10uM": 0.444}
{"smiles": "Oc1ccccc1/C=N/N1CCCCC1", "hERG current change (%, negative = inhibition) at 10uM": 6.81}
{"smiles": "Cc1cccc(Nc2ncnc(N)n2)c1", "hERG current change (%, negative = inhibition) at 10uM": 15.6}
{"smiles": "CC(C)=C1C2CCC1C1C(=O)N(c3ccc(C)c(C)c3)C(=O)C21", "note": "(stereo not drawn)", "hERG current change (%, negative = inhibition) at 10uM": 3.55}
{"smiles": "COc1cc(NC(=O)NCC2CCN(Cc3ccccc3Cl)CC2)cc(OC)c1OC", "hERG current change (%, negative = inhibition) at 10uM": 3.03}
{"smiles": "O=C(N/N=C/c1cccc(O)c1)C(=O)N1CCCCCC1", "hERG current change (%, negative = inhibition) at 10uM": 24.6}
{"smiles": "CCn1c(=O)c(=O)[nH]c2cc(C(=O)NC(C)c3ccc(S(N)(=O)=O)cc3)ccc21", "note": "(stereo not drawn)", "hERG current change (%, negative = inhibition) at 10uM": 3.47}
{"smiles": "CCn1c(SCC(=O)N/N=C/c2ccccc2OCC(=O)O)nnc1-c1ccc(C)cc1", "hERG current change (%, negative = inhibition) at 10uM": 3.57}
{"smiles": "COC(=O)C1=C(c2c(C)noc2C)C[C@@H]2CC[C@H]1N2C(=O)N1CCCCC1", "hERG current change (%, negative = inhibition) at 10uM": 17.1}
{"smiles": "CC1CCN(C2=NC(=O)/C(=C/c3ccc(O)cc3)S2)CC1", "hERG current change (%, negative = inhibition) at 10uM": -24.7}
{"smiles": "COc1ccc(NC(=O)CN(C)C(=O)c2cc(S(=O)(=O)N3CCCCCC3)ccc2OC)cc1", "hERG current change (%, negative = inhibition) at 10uM": -24}
{"smiles": "O=C(Nc1ccc([N+](=O)[O-])cc1)/C(=C/c1cccc([N+](=O)[O-])c1)NC(=O)C1CCCCC1", "hERG current change (%, negative = inhibition) at 10uM": -69}
{"smiles": "Cc1ccc2oc(=O)c3cc(C(=O)NCCCN4C(C)CCCC4C)sc3c2c1", "note": "(stereo not drawn)", "hERG current change (%, negative = inhibition) at 10uM": -61.6}
{"smiles": "COC(=O)CNC(=O)c1ccc(C)s1", "hERG current change (%, negative = inhibition) at 10uM": -0.614}
{"smiles": "CCCCCN(C(=O)CCC(=O)OCc1ccc(C(C)(C)C)cc1)c1c(N)n(CCCC)c(=O)[nH]c1=O", "hERG current change (%, negative = inhibition) at 10uM": -8.09}
{"smiles": "COc1cccc(NC(=O)N2CCC(n3nnc4ccccc43)CC2)c1", "hERG current change (%, negative = inhibition) at 10uM": -18.8}
{"smiles": "O=C(CN(CC1CCCO1)C(=O)CNS(=O)(=O)c1ccccc1)NCc1ccc(F)cc1", "note": "(stereo not drawn)", "hERG current change (%, negative = inhibition) at 10uM": 11.9}
{"smiles": "O=C(Nc1ccc(F)cc1F)c1cccn(Cc2ccccc2)c1=O", "hERG current change (%, negative = inhibition) at 10uM": 13.1}
{"smiles": "Cc1onc(-c2c(Cl)cccc2Cl)c1C(=O)N1CCN(c2ccccc2F)CC1", "hERG current change (%, negative = inhibition) at 10uM": 7.58}
{"smiles": "Cc1ccccc1C(=O)NC(=S)Nc1ccc(S(=O)(=O)N2CCOCC2)cc1", "hERG current change (%, negative = inhibition) at 10uM": -40}
{"smiles": "CC(C)OCCCNC(=O)COc1ccc2oc3c(c2c1)CCCC3", "hERG current change (%, negative = inhibition) at 10uM": -4.97}
{"smiles": "O=C1CCCc2c1cc(C(=O)NCc1ccco1)c(=O)n2-c1ccccc1", "hERG current change (%, negative = inhibition) at 10uM": -10.3}
{"smiles": "Cc1ccc(C(=O)N/N=C2\\CCSC2)cc1[N+](=O)[O-]", "hERG current change (%, negative = inhibition) at 10uM": -2.95}
{"smiles": "O=C(N/N=C/c1cccc([N+](=O)[O-])c1)C(=O)N1CCCCCC1", "hERG current change (%, negative = inhibition) at 10uM": -52.5}
{"smiles": "CC(/C=C/c1ccccc1)=N/NC(=O)c1cc([N+](=O)[O-])cc([N+](=O)[O-])c1", "hERG current change (%, negative = inhibition) at 10uM": 8}
{"smiles": "CCOC(=O)Cc1csc(NC(=O)c2sc3nc4cc(C)ccc4cc3c2N)n1", "hERG current change (%, negative = inhibition) at 10uM": -6.55}
{"smiles": "CCn1c(SCc2nc3ccccc3c(=O)[nH]2)nnc1-c1ccncc1", "hERG current change (%, negative = inhibition) at 10uM": -11.7}
{"smiles": "COc1ccc(N2CCN(C(=O)COC(=O)c3ccc(-n4nc(C)cc4C)cc3)CC2)cc1", "hERG current change (%, negative = inhibition) at 10uM": -1.95}
{"smiles": "Cc1ccc(NC(=O)CSCC(=O)N2c3ccccc3CCc3ccccc32)cc1", "hERG current change (%, negative = inhibition) at 10uM": 7.66}
{"smiles": "COc1ccc(/C(C)=N/NC(=O)C2C3CCCCC32)c(OC)c1", "note": "(stereo not drawn)", "hERG current change (%, negative = inhibition) at 10uM": -0.79}
